In PubChem BioAssay AID1851 (National Center for Advancing Translational Sciences (NCATS), 2009):
Screen size: about 16,000 compounds; about 2,600 (16%) were called active. Inconclusive results (about 20%) are left out. A selection follows. Unmarked numbers belong to inactive results. Calls come from the whole dose curve; as a rule, active = well fitted curve in the direction sought with a large enough effect; inconclusive = small, poorly fitted or top-dose-only effect, or effect the other way; inactive = no such curve, though single readings can be large or run the other way.

Target: Cytochrome P450 2D6 (Homo sapiens) (UniProt P10635)
Sequence (P10635 whole entry, looked up): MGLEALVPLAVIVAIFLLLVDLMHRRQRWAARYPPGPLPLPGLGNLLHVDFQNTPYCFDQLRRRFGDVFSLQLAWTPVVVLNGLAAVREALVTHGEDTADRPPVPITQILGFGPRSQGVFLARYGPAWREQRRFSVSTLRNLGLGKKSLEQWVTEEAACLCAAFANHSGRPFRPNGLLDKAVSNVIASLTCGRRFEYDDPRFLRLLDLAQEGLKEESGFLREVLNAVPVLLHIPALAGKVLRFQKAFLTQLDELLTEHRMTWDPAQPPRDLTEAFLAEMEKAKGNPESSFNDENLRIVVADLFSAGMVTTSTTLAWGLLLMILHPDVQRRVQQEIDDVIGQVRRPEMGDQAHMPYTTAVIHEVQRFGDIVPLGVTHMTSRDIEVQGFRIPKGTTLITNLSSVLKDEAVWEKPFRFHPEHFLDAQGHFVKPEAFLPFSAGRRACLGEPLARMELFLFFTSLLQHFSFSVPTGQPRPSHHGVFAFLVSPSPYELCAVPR
Assay: Cytochrome panel assay with activity outcomes
Settings: recombinant CYP, pro-luciferin dealkylation, luminescence, p450-cyp2d6; series mostly up to 57.1 µM; activity, negative = inhibition: at the top concentration
% is set by controls: 0 for no effect and ±100 for the full control effect.

| Compound | activity, negative = inhibition | AC50 |
| --- | --- | --- |
| Cc1nc2cnc(N3CCN(C)CC3)nc2n(-c2ccccc2)c1=O | 5.68% |  |
| O=C1[C@H]2[C@H]3[C@H](O)[C@H](O)C/C(=N/OC[C@@H](O)COCc4ccco4)[C@H]3CC[C@@H]2C(=O)N1C1CCCCC1 | 2.44% [at 11.4 µM] |  |
| Cc1n[nH]c(C)c1N=Nc1cc(Cl)ccc1Cl | -10.6% |  |
| O=c1c(-c2cccs2)nc2cnc(N3CCNCC3)nc2n1Cc1cccs1 | 0.531% |  |
| CN(Cc1ccccc1)C(=O)CC(c1ccccc1)c1cc(Cl)ccc1O (configuration not stated) |  | 8.91 µM (active) |
| COc1ccc(NC(=O)N2CC3(CCN(C(=O)c4csnn4)CC3)C2)cc1 | 2.53% |  |
| CC[N+](CC)(CC(=O)Nc1c(C)cccc1C)Cc1ccccc1 |  | 0.00794 µM (active) |
| O=C1C2C3C=CC(C2C(=O)N1CN1CCOCC1)C1C2C(=O)N(CN4CCOCC4)C(=O)C2C31 (configuration not stated) | 17.4% [at 11.4 µM] |  |
| CCC(CC)C(=O)c1c[nH]c(C(=O)NCCCN2CCOCC2)c1 | -6.79% |  |
| O=C(Nc1cccc2cccnc12)[C@@H]1[C@@H](C(=O)O)[C@H]2CC[C@@H]1O2 | 5.88% [at 11.4 µM] |  |
| COc1ccc(C(=O)O/N=C/c2ccc(S(=O)c3ccc(Cl)cc3)nc2)cc1 (configuration not stated) | 4.34% |  |
| Cc1cc(C(F)F)n2nc(C(=O)Nc3sc4c(c3C#N)CCC(C)C4)nc2n1 (configuration not stated) | -32.8% |  |
| CN1C(=C2C(=O)OC(C)(C)OC2=O)Sc2ccccc21 | -17.7% |  |
| CCCN(CCC)CCCNC(=O)CS(=O)Cc1nc(-c2ccc(OC)c(OC)c2)oc1C (configuration not stated) |  | 5.01 µM (active) |
| C=CC[C@@H]1C=C[C@H](ON=C(C)C)[C@H](CO)O1 | 9.56% [at 11.4 µM] |  |
| COc1cccc(-c2nccc(NCc3ccccc3OC)n2)c1 |  | 0.398 µM (active) |
| O=C(Cc1cccc2ccccc12)N/N=C/c1ccc(Sc2nc3ccccc3s2)o1 | 0.203% |  |
| COC(=O)C(C)Sc1ccc2nnc(-c3ccc(F)cc3)n2n1 (configuration not stated) | -1.9% |  |
| Cn1cccc1C(=O)N1CCC2(CCCN(c3cccc(-c4ccccc4)c3)C2)CC1 | -7.33% |  |
| Cn1c(=S)c2[nH]c(SCc3cccnc3)nc2n(C)c1=O | 14% [at 11.4 µM] |  |
| CCOC(=O)N/N=C/c1ccccc1F | -9.33% |  |
| O=C(NC(C(=O)c1ccccc1)n1cnccc1=O)c1ccccc1 (configuration not stated) | -12.4% |  |
| Cc1nc(NS(=O)(=O)c2ccccc2C)c2c3c(sc2n1)CCC3 | -4.47% |  |
| O=C(Nc1cc(-c2nc3ccccc3s2)ccc1Cl)c1ccc2c(c1)OCO2 | -26.9% |  |
| Cc1ccc(S(=O)(=O)NCC(=O)N(CC(=O)NCc2ccco2)Cc2cccs2)cc1 |  | 3.98 µM (active) |
| O=S(=O)(c1ccccc1)N1CCC[C@@]2(CCN(C(c3ccccc3)c3ccccc3)C2)C1 |  | 0.631 µM (active) |
| C[N+](C)(N)Cc1csc(-c2ccc(Cl)cc2)n1 | -18.9% [at 11.4 µM] |  |
